# From PubChem BioAssay (NCATS)
# Records with an inconclusive call do not appear. Calls of active or inactive are those of the source. Calls follow the shape of the dose curve; as a rule, active = well fitted inhibition curve with a large enough effect; inconclusive = small, poorly fitted or top-dose-only effect; inactive = flat fitted curve, though single readings scatter.
# Target: Aldehyde dehydrogenase, mitochondrial (Homo sapiens) (UniProt P05091)
# Assay: qHTS for Inhibitors of the Aldehyde Dehydrogenase Family (ALDH2) Primary screen (AID 2061308);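 also: plate controls were vehicle for no effect and reference inhibitor for full effect; nearly all actives have a fitted effect of over 55% in size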
# Conditions: ALDH2 enzyme inhibition qHTS, 1536-well; series mostly up to 56 µM; activity change, negative = inhibition: at the top concentration
SMILES,"activity change, negative = inhibition",Potency
CC1(C)CCC2(C(=O)O)CCC3(C)C(=CCC4C5(C)CCC(O)C(C)(CO)C5C(O)CC43C)C2C1 (stereo not given),-3.43% [at 28 µM] (inactive),
CC(C)=CCC/C(C)=C/CO[C@@H]1O[C@H](CO)[C@@H](O)[C@H](O)[C@H]1O,3.43% (inactive),
COC(=O)C1=CO[C@@H](O[C@@H]2O[C@H](CO)[C@@H](O)[C@H](O)[C@H]2O)[C@@H]2[C@@H](C(=O)O)CC[C@H]12,-13.7% [at 28 µM] (inactive),
CCOc1ccc(-c2ccc(Cn3c(CC(C)(C)C(=O)O)c(SC(C)(C)C)c4cc(OCc5ccc(C)cn5)ccc43)cc2)cn1,,inactive
COC(=O)C1(C)CCC2(C(=O)O)CCC3(C)C(=CCC4C5(C)CC(O)C(OC6OCC(O)C(O)C6O)C(C)(CO)C5CCC43C)C2C1 (stereo not given),-2.91% [at 16.9 µM] (inactive),
CO[C@H]1C[C@@H]2CC[C@@H](C)[C@@](O)(O2)C(=O)C(=O)N2CCCC[C@H]2C(=O)O[C@H]([C@H](C)C[C@H]2CC[C@@H](OP(C)(C)=O)[C@H](OC)C2)CC(=O)[C@H](C)/C=C(\C)[C@@H](O)[C@@H](OC)C(=O)[C@H](C)C[C@H](C)/C=C/C=C/C=C/1C,0.523% (inactive),
O=C(O)c1cccc(C(=O)CCC2OC(n3cnc4c(=O)[nH]cnc43)C(O)C2O)c1 (stereo not given),-11.2% [at 28 µM] (inactive),
COc1cc(C(=O)NC2CCN(C)CC2)ccc1Nc1ncc2c(n1)N(C1CCCC1)CC(F)(F)C(=O)N2C,-0.773% (inactive),
CN1C(=O)N(c2cc(Cl)cc(Cl)c2)C(=O)[C@@]1(C)Cc1ccc(Br)cc1,-11.5% (inactive),
CC(=O)c1ccc(O[C@@H]2O[C@H](CO[C@@H]3OC[C@@H](O)[C@H](O)[C@H]3O)[C@@H](O)[C@H](O)[C@H]2O)cc1,-1.43% [at 28 µM] (inactive),
